Measured values: PubChem BioAssay AID463173 (ICCB-Longwood Screening Facility, Harvard Medical School, 2010)
Hit rate of the full screen: of about 52,000 compounds, about 4,300 (8.3%) were called active. The sample as a whole holds a higher share of actives than the screen did. A number with no mark means an inactive call. No stated cut-off is given here; in the data, active means survival mostly below about 52% (no sharp cut-off); inactive means mostly above about 56%.

test system: DeltatarO mutant; test: growth inhibition of S. aureus wild type versus tarO mutant, primary screen, teichoic acid synthesis inhibitors, RN4220, OD600 (AID 463173); conditions: OD600, 18 h, stronger effect = lower value, screened at 18.75 µg/mL (by protocol)

Point of comparison: `CCN(CC)c1ccc2cc(-c3nc(-c4cccs4)no3)c(=O)oc2c1`, survival 83%. Against it:
- COc1cccc2c1Oc1ncccc1N(C(=O)Nc1ccc(F)c(Cl)c1)C2 — higher, 135%
- COc1cccc(N2CCN(S(=O)(=O)c3ccc4[nH]c5c(c4c3)CCCC5)CC2)c1 — higher, 84%
- C[N+](C)(C)CC(O)COc1ccccc1 (stereo not given) — lower, 82%
- CCc1cccc(C)c1NC(=O)Cn1nc(C)n2cccc2c1=O — higher, 92%
- COc1cccc(CNC(=O)CCc2nnc3n(CC(C)C)c(=O)c4ccccc4n23)c1 — higher, 85%
- COc1ccccc1CNC(=O)CCc1c(C)nc2c(c(C)nn2-c2ccc(C)c(C)c2)c1C — lower, 69%
- CN1C(=O)c2cccc3c(S(=O)(=O)Nc4cccc(C(=O)O)c4)ccc1c23 — lower, 74%
- COC(=O)c1c(-c2ccc(Cl)cc2)noc1N1CCN(c2ccc(C(C)=O)cc2)CC1 — lower, 81%
- O=C(CN1CCC(n2nnc3ccccc32)CC1)N(C1CCCCC1)C1CCCCC1 — higher, 100%
- Cc1cccc(NS(=O)(=O)c2ccc3[nH]c(=O)[nH]c3c2)c1C — lower, 78%
- Cc1cc(NC(=O)C2CCCN(S(=O)(=O)c3ccc(Br)s3)C2)ccc1Br (stereo not given) — lower, 68%
- COCC(=O)NC1CCN(Cc2nnnn2Cc2ccc3c(c2)OCO3)CC1 — higher, 87%
- COc1ccccc1NC(=O)Cn1c(=O)n(CC(=O)NCc2ccccc2Cl)c(=O)c2sccc21 — higher, 172%
- CC(=O)c1ccc(S(=O)(=O)Nc2cccc(-c3ccc(N4CCCCC4)nn3)c2)cc1 — lower, 80%
- COc1ccccc1OCc1nc(C#N)c(NCc2ccc(C)cc2)o1 — the same, 83%
- COc1ccc(CCNc2oc(COc3ccc(Cl)cc3)nc2C#N)cc1OC — lower, 74%
- COc1cccc(/C=C/c2nc(C#N)c(NCCc3ccccc3)o2)c1 — higher, 90%
- COc1ccc(CCNc2oc(COc3cccc(C)c3)nc2C#N)cc1OC — higher, 95%
- N#Cc1nc(COc2ccccc2Cl)oc1NCCc1ccccc1 — lower, 48%
- Cc1cccc(OCc2nc(C#N)c(NCc3ccccc3Cl)o2)c1 — lower, 53%
- CCC(Sc1nc2ccncc2[nH]1)C(=O)Nc1cc(C)ccc1C (stereo not given) — higher, 132%
- Cn1ncc(C(=O)N2CCN(c3ccccc3F)CC2)c1C1CCN(C(=O)OC(C)(C)C)CC1 — lower, 71%
- CCOc1ccc2oc(=O)cc(CN3CCN(Cc4ccc(F)cc4)CC3)c2c1 — the same, 83%
- CCOc1ccc2oc(=O)cc(CN3CCN(C(=O)c4ccc(OC)c(OC)c4)CC3)c2c1 — lower, 50%
- CCOc1ccc2oc(=O)cc(CN3CCN(C(=O)c4cccc(Cl)c4)CC3)c2c1 — lower, 66%
- CCOc1ccc2oc(=O)cc(CN3CCN(C(=O)c4ccc(Cl)cc4)CC3)c2c1 — higher, 86%
- CCc1nc2ccc(C(=O)NCc3ccc(N(C)C)cc3)cc2nc1CC — higher, 99%
- Cc1c(C(=O)N2CCC(C)CC2)c(S(=O)(=O)NCc2ccccc2)c(C)n1C — lower, 66%
- O=C(NCc1ccccc1Br)c1cnc2sc(N3CCCCCC3)nn2c1=O — higher, 94%
- Cc1cccc(NC(=O)CSc2cn(CC(=O)N3CCCC3)c3ccccc23)c1C — higher, 99%
- Cc1ccc(N2C(=O)CSC23C(=O)N(CC(=O)NC2CCCCC2)c2ccccc23)cc1C (stereo not given) — higher, 94%
- CCCn1cc(S(=O)(=O)c2cccc(Cl)c2)c(=O)c2cc(F)c(N3CCN(CC)CC3)cc21 — higher, 115%
- Cc1cccc(Cn2c(-c3cccc(Br)c3)nc3ccccc32)c1 — higher, 122%
- Cc1ccc(Cn2c(=O)c3ccccc3n3c(-c4ccccc4)nnc23)cc1 — higher, 86%
- Fc1ccc(Cn2c(-c3cccc(Br)c3)nc3ccccc32)cc1 — higher, 109%
- O=C(CSc1nc2ccccc2n1Cc1ccccc1F)NCc1ccccc1 — higher, 97%
- Cc1ccc(Cn2c(CCNC(=O)c3cccc(C)c3)nc3ccccc32)cc1 — lower, 60%
- Nc1nonc1-c1nc2ccccc2n1Cc1cccc(Cl)c1 — lower, 80%
- CCC(O)c1nc2ccccc2n1Cc1cccc(Cl)c1 (stereo not given) — the same, 83%
- Cc1ccc(Cn2c(C(C)NC(=O)c3ccccc3)nc3ccccc32)cc1 (stereo not given) — higher, 90%
- CCOC(=O)Cc1ccc(NC(=O)N2CC(C)Oc3ccc(Cl)cc32)cc1 (stereo not given) — lower, 55%
- O=CN(Cc1ccco1)C1(C(=O)NC2CCCCC2)CCCCC1 — lower, 76%
- OCc1cnc(SCc2ccccc2F)n1Cc1ccc(F)cc1 — higher, 87%
- COc1ccccc1CNC(=O)CCC1N=C2c3ccccc3N=C(SCC(=O)Nc3ccc(F)cc3)N2C1=O (stereo not given) — higher, 84%
- Cc1ccc2nc(-c3cccnc3)c(Nc3ccc(C(C)C)cc3)n2c1 — higher, 94%
- O=C(COCc1cc(-c2ccc3c(c2)OCO3)on1)Nc1cc(Cl)ccc1O — lower, 60%
- CCn1c(=O)cc(SCC(=O)Nc2cc(Cl)ccc2OC)c2ccccc21 — lower, 67%
- CCCNC(=O)c1ccc(Cn2c(SCC(=O)NC(C)C)nc3ccccc3c2=O)cc1 — higher, 102%
- COc1cccc(C(=O)NCC(c2ccc(N(C)C)cc2)N2CCc3ccccc32)c1OC (stereo not given) — higher, 93%
- CN(C)c1ccc(C(CNC(=O)c2ccccc2)N2CCc3ccccc32)cc1 (stereo not given) — higher, 115%
- CCOc1ccccc1C(=O)NCC(c1ccc(N(C)C)cc1)N1CCc2ccccc21 (stereo not given) — higher, 102%
- CN(C)c1ccc(C(CNC(=O)c2ccccc2F)N2CCc3ccccc32)cc1 (stereo not given) — higher, 105%
- O=C(Cn1c(=O)sc2ccccc21)Nc1cccc(Cl)c1 — the same, 83%
- CCN(Cc1ccccc1)C(=O)CN1C(=O)COc2ccc(S(=O)(=O)N3CCOCC3)cc21 — higher, 98%
- CCOC(=O)Nc1cccc(C(=O)O)c1 — lower, 71%
- COC(=O)c1c(NC(=O)c2nc(SCc3cccc(C)c3)ncc2Cl)sc2c1CCCC2 — higher, 113%
- COC(=O)c1c(NC(=O)c2nc(SC)ncc2Cl)sc2c1CCCC2 — higher, 85%
- CCOC(=O)c1c(NC(=O)c2nc(SCC)ncc2Cl)sc2c1CCCC2 — higher, 91%
- COC(=O)c1c(NC(=O)c2nc(SCc3ccc(F)cc3)ncc2Cl)sc2c1CCCC2 — lower, 47%
- CCSc1ncc(Cl)c(C(=O)Nc2sc3c(c2C(=O)NC)CCCC3)n1 — lower, 82%
- Cc1ccc(CSc2ncc(Cl)c(C(=O)Nc3sc4c(c3C(N)=O)CCCC4)n2)cc1 — higher, 105%
- Cc1cc(C)nc(-n2nc(C)c3c2N(Cc2ccccc2F)C(=O)CC3c2ccc(Cl)cc2)n1 (stereo not given) — higher, 100%
- CCC(=O)N1CCc2cc(Br)cc(S(=O)(=O)CCC(=O)Nc3ccc(C)c(F)c3)c21 — higher, 86%
- CCCCn1c(SCC(=O)Nc2ccc(OCC)cc2)nc2ccsc2c1=O — higher, 130%
- CCc1ccccc1NC(=O)C1(C)Cc2ccccc2C(=O)O1 (stereo not given) — higher, 97%
- CCc1ccc(NCc2cc3cc4c(cc3n(CC(=O)Nc3ccccc3Cl)c2=O)OCO4)cc1 — lower, 73%
- Cn1c(=O)n(C)c2cc(N3CCCCC3)c(NC(=O)c3ccc(Cl)cc3)cc21 — lower, 74%
- CCc1ccc(NC(=O)CN2C(=O)C(c3ccc(F)cc3)=NC2(C)C)cc1 — lower, 81%
- Cc1ccc(NC(=O)Cn2c(=O)c3ccccc3n3nncc23)cc1 — higher, 114%
- Cc1ccc2nc(-c3ccc(NC(=O)C(F)(F)F)cc3)sc2c1 — higher, 98%
- Nc1ccc2nc(-c3ccc(O)cc3)sc2c1 — higher, 120%
- Cc1cccc(C)c1OCc1nc2c3cnn(-c4ccccc4Br)c3ncn2n1 — lower, 69%
- COc1ccc(Br)c(C(=O)Nc2cc3c(cc2N2CCOCC2)n(C)c(=O)n3C)c1 — lower, 82%
- O=C(NCCCc1nc2ccccc2n1Cc1ccc(Cl)cc1)c1ccco1 — higher, 105%
- Cc1ccc(Cn2c(CCCNC(=O)c3ccco3)nc3ccccc32)cc1 — lower, 77%
- O=C(NCCc1nc2ccccc2n1Cc1ccccc1)c1ccco1 — higher, 113%
- O=C(NCCCc1nc2ccccc2n1Cc1ccc(Cl)cc1Cl)c1ccco1 — lower, 58%

For `N#Cc1nc(COc2cccc(Cl)c2)oc1NCCc1ccccc1`, the survival was 39% (active).
For `Cc1ccc(OCc2nc(C#N)c(NCCc3ccccc3)o2)cc1`, the survival was 35% (active).
With `COc1ccc(CNc2oc(COc3cccc(C)c3)nc2C#N)cc1` the survival was 40% (active).
In the case of `CCOc1ccc2oc(=O)cc(CN3CCN(C(=O)c4cccc(F)c4)CC3)c2c1`, the survival is reported as 31% (active).
In the case of `CCOc1ccc2oc(=O)cc(CN3CCN(C(=O)c4ccc(F)cc4)CC3)c2c1`, the survival is reported as 31% (active).
For `Cc1ccc(Cn2c(-c3ccccc3)nc3ccccc32)cc1`, the survival was -2% (active).
`Fc1ccccc1Cn1c(-c2ccccc2)nc2ccccc21` was tested, and the survival was 1% (active).
`Cc1cccc(Cn2c(-c3ccccc3)nc3ccccc32)c1` was tested, and the survival was -2% (active).
In the case of `Cc1cccc(-c2nc3ccccc3n2Cc2ccccc2)c1`, the survival is reported as 0% (active).
In the case of `CN(C)c1ccc(C(CNC(=O)c2ccccc2Cl)N2CCc3ccccc32)cc1` (stereo not given), the survival is reported as 37% (active).
In the case of `COc1ccccc1C(=O)NCC(c1ccc(N(C)C)cc1)N1CCc2ccccc21` (stereo not given), the survival is reported as 46% (active).
`CNC(=O)c1c(NC(=O)c2nc(SCc3ccc(C)cc3)ncc2Cl)sc2c1CCCC2` was tested, and the survival was 37% (active).
With `CCOC(=O)c1c(NC(=O)c2nc(SC(C)C)ncc2Cl)sc2c1CCCC2` the survival was 56% (active).
`COC(=O)c1c(NC(=O)c2nc(SCc3ccc(C)cc3)ncc2Cl)sc2c1CCCC2` was tested, and the survival was 46% (active).
`Cc1ccc2sc(-c3ccc(N)cc3)nc2c1` was tested, and the survival was 12% (active).
For `O=C(NCCc1nc2ccccc2n1Cc1ccc(Cl)cc1Cl)c1ccco1`, the survival was 49% (active).
With `O=C(NCCCc1nc2ccccc2n1Cc1cccc(Cl)c1)c1ccco1` the survival was 46% (active).
